Where “and” joins values, the source holds several entries; their conditions need not be identical. Equal entries are not always repeated. Results filed as inconclusive are left out. Some structures have more than one record in an assay (separate samples or runs), and their calls can disagree. Calls of active or inactive are those of the source. The calls were made as follows, unless noted: active = hit-call score of the fitted dose curve at least 0.9, where 1 is the maximum; inconclusive = response in the unintended direction; inactive = score below 0.9.
Legend:
[1] = BSK_4H_Eotaxin3: BioMAP Diversity Plus: 4H Assay for Eotaxin 3 Biomarker Activity (AID 2283000; active = hit-call score of the fitted dose curve at least 0.9, where 1 is the maximum; inactive = score below 0.9); conditions: primary human endothelial cells (HUVEC); actives raise or lower the signal
Summary of the method: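 Human umbilical vein endothelial cells (BSK_4H system) dosed with test chemical; Eotaxin-3 (CCL26) measured by ELISA 24 h after dosing. Bidirectional curve fitting relative to DMSO negative control as baseline.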

[2] = molecular target: human Peroxisome Proliferator-activated Receptor alpha (PPARa), PPARA (gene 5465) (UniProt Q07869); experiment: ATG_PPARa_TRANS: Attagene TRANS-FACTORIAL HepG2 Assay for human Peroxisome Proliferator-activated Receptor alpha (PPARa) (AID 2283001);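 as to AC50: potency for gain of reporter signal over DMSO so agonist or activator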
Summary of the method: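 Exposure: 24 h, transiently transfected HepG2 cells. Endpoint: GAL4-UAS reporter mRNA, RT-PCR with capillary electrophoresis fluorescence. Baseline: DMSO; increases fitted.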

[3] = read-out: Intercellular Adhesion Molecule 1 (ICAM1), ICAM1 (gene 3383); experiment: BSK_3C_ICAM1: BioMAP Diversity Plus: 3C Assay for Intercellular Adhesion Molecule 1 (ICAM1) Biomarker Activity (AID 2283003; active = hit-call score of the fitted dose curve at least 0.9, where 1 is the maximum; inactive = score below 0.9); conditions: primary human endothelial cells (HUVEC); actives raise or lower the signal
Summary of the method: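 Using DMSO as baseline, bidirectional curve fitting was applied to ICAM-1 ELISA signals from HUVEC in the 3C system, measured 24 h after compound addition.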

[4] = molecular target: Peroxisome proliferator-activated receptor gamma (Homo sapiens) (UniProt P37231); experiment: ATG_PPARg_TRANS: Attagene TRANS-FACTORIAL HepG2 Assay for human Peroxisome Proliferator-activated Receptor-gamma (PPARg) (AID 2283007)
Summary of the method: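 Read-out: reporter mRNA induction, detected by fluorescence after RT-PCR and capillary electrophoresis. Transiently transfected human HepG2 liver cells carrying a chimeric NR-Gal4 construct were dosed for 24 h; activity was fitted upward relative to DMSO.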

[5] = molecular target: Nuclear receptor subfamily 1 group I member 2 (Homo sapiens) (UniProt O75469); experiment: ATG_PXR_TRANS: Attagene TRANS-FACTORIAL HepG2 Assay for human Pregnane X Receptor (PXR) (AID 2283008)
Summary of the method: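 Transient HepG2 transfectants carrying multiplexed reporter transcription units; PXR activity read through a Gal4 chimera. 24 h exposure. RT-PCR/CE fluorescence; upward curve fit referenced to DMSO.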

[6] = molecular target: human Peroxisome Proliferator-activated Receptor delta (PPARd), PPARD (gene 5467) (UniProt Q03181); experiment: ATG_PPARd_TRANS: Attagene TRANS-FACTORIAL HepG2 Assay for human Peroxisome Proliferator-activated Receptor delta (PPARd) (AID 2283002)
Summary of the method: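 HepG2 cells transiently transfected with multiplexed GAL4-UAS reporter units and exogenous chimeric NR-Gal4 proteins; 24 h compound exposure. Reporter mRNA measured by RT-PCR, 6-FAM labelling, HpaI digestion and capillary electrophoresis; gain of signal versus DMSO.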

[7] = BSK_3C_Proliferation: Cell Proliferation Assessment in the BioMAP Diversity Plus: 3C Assay (AID 2283006; active = hit-call score of the fitted dose curve at least 0.9, where 1 is the maximum; inactive = score below 0.9;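 as to AC50: potency may reflect either rise or fall in cell number versus DMSO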); conditions: primary human endothelial cells (HUVEC)
Summary of the method: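 Measured here: sulforhodamine B (0.1%) staining of TCA-fixed sub-confluent umbilical vein endothelial cultures 48 h post-dosing, absorbance 560 nm. DMSO served as negative control and baseline; both signal gain and loss were modelled.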

[8] = molecular target: human Retinoic Acid Receptor gamma (RARg), RARG (gene 5916) (UniProt P13631); experiment: ATG_RARg_TRANS: Attagene TRANS-FACTORIAL HepG2 Assay for human Retinoic Acid Receptor gamma (RARg) (AID 2283009)
Summary of the method: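 Gain-of-signal relative to DMSO is reported from fluorescent capillary electrophoresis of RT-PCR reporter products. These came from HepG2 cells expressing transfected RARg-GAL4 chimeras with UAS reporters, harvested 24 h after dosing.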

[9] = molecular target: human Retinoic Acid Receptor beta (RARb), RARB (gene 5915) (UniProt P10826); experiment: ATG_RARb_TRANS: Attagene TRANS-FACTORIAL HepG2 Assay for human Retinoic Acid Receptor beta (AID 2283004)
Summary of the method: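 Induction of reporter mRNA from a chimeric RARb-Gal4 construct was measured by RT-PCR, FAM labelling, HpaI digestion and capillary electrophoresis. Measurements followed 24 h compound treatment of transiently transfected human HepG2 liver cells, with DMSO as baseline.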

[10] = molecular target: Retinoic acid receptor alpha (Homo sapiens) (UniProt P10276); experiment: ATG_RARa_TRANS: Attagene TRANS-FACTORIAL HepG2 Assay for human Retinoic Acid Receptor alpha (RARa) (AID 2283005)
Summary of the method: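 HepG2 cells transiently transfected with multiple reporter units expressing chimeric RARα-GAL4 fusion, with GAL4-UAS-driven reporters. After 24 h compound exposure, reporter mRNA induction quantified by RT-PCR and capillary electrophoresis with fluorescent labeling; gain-of-signal fitted relative to DMSO control.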

Measured: AC50

Sequence of Retinoic acid receptor alpha (Homo sapiens) (P10276 whole entry, looked up, the tested form may be a part): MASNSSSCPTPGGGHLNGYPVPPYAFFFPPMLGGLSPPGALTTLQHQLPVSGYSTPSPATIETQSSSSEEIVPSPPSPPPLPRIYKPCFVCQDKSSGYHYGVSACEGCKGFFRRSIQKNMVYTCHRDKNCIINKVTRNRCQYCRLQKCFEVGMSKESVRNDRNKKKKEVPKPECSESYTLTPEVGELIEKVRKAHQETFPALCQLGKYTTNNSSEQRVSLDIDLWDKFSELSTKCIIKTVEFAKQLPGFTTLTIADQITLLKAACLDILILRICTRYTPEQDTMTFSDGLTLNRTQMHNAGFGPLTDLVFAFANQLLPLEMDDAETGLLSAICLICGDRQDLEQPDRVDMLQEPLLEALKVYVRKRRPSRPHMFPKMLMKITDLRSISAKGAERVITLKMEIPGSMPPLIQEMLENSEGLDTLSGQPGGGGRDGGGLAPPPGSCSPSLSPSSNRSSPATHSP
Sequence of Nuclear receptor subfamily 1 group I member 2 (Homo sapiens) (O75469 whole entry, looked up, the tested form may be a part): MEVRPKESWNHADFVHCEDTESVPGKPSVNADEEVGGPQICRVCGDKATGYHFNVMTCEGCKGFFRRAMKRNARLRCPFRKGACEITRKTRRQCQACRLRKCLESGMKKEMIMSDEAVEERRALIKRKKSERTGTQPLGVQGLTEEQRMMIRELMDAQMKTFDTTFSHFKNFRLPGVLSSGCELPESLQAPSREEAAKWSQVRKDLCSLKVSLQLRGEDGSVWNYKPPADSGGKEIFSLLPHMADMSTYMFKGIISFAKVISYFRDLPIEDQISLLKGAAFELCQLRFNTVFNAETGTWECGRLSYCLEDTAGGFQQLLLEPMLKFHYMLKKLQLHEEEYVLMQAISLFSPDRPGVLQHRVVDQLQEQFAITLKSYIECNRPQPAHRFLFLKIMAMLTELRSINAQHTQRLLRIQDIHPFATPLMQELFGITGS
Sequence of human Peroxisome Proliferator-activated Receptor alpha (PPARa), PPARA (gene 5465) (Q07869 whole entry, looked up, the tested form may be a part): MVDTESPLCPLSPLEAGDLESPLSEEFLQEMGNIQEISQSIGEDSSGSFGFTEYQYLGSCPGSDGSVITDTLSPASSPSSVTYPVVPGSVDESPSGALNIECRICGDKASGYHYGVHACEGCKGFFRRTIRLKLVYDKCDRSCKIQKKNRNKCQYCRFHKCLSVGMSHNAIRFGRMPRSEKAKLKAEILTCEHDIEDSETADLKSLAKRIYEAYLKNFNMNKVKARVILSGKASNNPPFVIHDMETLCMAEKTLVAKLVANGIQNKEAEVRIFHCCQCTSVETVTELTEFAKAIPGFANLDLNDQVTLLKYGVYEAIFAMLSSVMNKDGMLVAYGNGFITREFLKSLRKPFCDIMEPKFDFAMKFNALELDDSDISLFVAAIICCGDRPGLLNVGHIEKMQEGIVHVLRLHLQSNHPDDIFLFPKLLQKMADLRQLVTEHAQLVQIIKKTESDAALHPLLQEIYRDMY
Sequence of human Peroxisome Proliferator-activated Receptor delta (PPARd), PPARD (gene 5467) (Q03181 whole entry, looked up, the tested form may be a part): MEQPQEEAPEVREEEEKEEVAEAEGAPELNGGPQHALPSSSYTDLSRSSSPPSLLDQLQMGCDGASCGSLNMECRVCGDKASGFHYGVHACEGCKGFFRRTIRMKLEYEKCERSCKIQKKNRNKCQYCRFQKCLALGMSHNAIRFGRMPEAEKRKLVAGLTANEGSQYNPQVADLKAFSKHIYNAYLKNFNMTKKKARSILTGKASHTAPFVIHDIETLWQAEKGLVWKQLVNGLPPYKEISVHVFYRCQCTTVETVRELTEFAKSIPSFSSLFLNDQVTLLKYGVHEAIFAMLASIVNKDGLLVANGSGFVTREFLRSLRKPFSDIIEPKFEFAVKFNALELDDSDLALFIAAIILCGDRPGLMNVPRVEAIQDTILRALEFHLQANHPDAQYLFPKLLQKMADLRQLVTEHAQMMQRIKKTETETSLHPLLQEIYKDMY
Sequence of Peroxisome proliferator-activated receptor gamma (Homo sapiens) (P37231 whole entry, looked up, the tested form may be a part): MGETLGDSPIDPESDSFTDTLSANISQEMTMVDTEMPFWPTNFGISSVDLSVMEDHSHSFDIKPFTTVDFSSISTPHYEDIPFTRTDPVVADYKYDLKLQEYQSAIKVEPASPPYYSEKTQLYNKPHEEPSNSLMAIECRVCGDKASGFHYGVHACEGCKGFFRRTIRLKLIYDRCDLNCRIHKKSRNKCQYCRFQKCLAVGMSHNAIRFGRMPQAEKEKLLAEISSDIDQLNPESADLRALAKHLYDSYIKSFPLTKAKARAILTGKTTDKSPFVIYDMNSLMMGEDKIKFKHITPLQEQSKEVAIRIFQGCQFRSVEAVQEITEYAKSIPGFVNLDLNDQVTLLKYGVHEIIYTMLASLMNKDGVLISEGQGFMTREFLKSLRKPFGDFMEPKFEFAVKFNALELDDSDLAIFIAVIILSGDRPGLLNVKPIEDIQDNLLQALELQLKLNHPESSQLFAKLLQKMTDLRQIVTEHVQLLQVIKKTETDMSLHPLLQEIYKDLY
Sequence of human Retinoic Acid Receptor gamma (RARg), RARG (gene 5916) (P13631 whole entry, looked up, the tested form may be a part): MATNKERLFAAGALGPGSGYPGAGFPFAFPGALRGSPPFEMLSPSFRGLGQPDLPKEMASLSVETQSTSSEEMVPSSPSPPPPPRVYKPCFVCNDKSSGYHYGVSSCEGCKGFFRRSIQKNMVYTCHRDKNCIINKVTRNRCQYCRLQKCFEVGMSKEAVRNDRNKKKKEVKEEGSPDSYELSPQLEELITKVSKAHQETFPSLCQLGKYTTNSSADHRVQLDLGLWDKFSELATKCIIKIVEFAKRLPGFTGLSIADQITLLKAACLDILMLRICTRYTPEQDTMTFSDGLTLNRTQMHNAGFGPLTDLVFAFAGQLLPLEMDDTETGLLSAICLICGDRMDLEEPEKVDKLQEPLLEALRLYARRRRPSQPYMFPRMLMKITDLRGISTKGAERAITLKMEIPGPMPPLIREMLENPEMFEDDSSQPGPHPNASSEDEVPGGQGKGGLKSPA
Sequence of human Retinoic Acid Receptor beta (RARb), RARB (gene 5915) (P10826 whole entry, looked up, the tested form may be a part): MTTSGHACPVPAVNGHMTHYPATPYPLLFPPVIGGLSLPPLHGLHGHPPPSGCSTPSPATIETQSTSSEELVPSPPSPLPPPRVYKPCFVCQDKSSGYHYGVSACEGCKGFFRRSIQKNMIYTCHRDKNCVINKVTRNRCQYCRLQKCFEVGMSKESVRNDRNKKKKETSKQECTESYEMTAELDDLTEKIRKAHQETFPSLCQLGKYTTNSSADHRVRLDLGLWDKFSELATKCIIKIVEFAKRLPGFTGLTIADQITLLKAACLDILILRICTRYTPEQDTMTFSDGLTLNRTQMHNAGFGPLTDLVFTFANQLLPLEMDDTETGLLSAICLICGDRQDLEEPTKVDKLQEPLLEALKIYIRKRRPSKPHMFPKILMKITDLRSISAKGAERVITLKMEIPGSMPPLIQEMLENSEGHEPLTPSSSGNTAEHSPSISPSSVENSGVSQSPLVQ

CC(=O)OC(C)(C)C1CC=C(C)CC1 (configuration not stated)
inactive: [2] | [3] | [4]
active: [1] 33.3 µM | [5] 33.8 µM

c1ccc2c(c1)-c1ccc3ccc4cccc5cc-2c1c3c45
inactive: [2] | [6] | [3] | [4] | [5]
active: [1] 0.981 µM

CC(=O)OCC=C(C)CCC=C(C)CCC=C(C)C
active: [4] 18.9 µM | [5] 15.7 µM
inactive: [1] | [2] | [3]

CC1(C)[C@H](C=C(Cl)Cl)[C@H]1C(=O)OCc1cccc(Oc2ccccc2)c1
inactive: [1] | [6] | [3]
active: [5] 1.99 µM

O=C1OC2(c3ccc(O)cc3Oc3cc(O)ccc32)c2ccccc21
active: [7] 20 µM | [5] 0.896 µM
inactive: [1] | [2] | [6] | [3] | [4]

CCOC(=O)C=Cc1ccccc1
active: [4] 25.4 µM | [5] 30.8 µM
inactive: [1] | [2] | [3] | [8]

CCCCCCCCCC(=O)OCC
inactive: [6] | [5] | [8]
active: [1] 34.3 µM | [2] 64.9 µM | [3] 35.1 µM | [4] 84.8 µM

O=C(O)C(F)(F)C(F)(F)C(F)(F)C(F)(F)C(F)(F)C(F)(F)C(F)(F)C(F)F
inactive: [1] | [3]

CCCCCCCC1CCCC1=O (configuration not stated)
inactive: [2] | [4] | [8]
active: [1] 31.9 µM | [3] 31.3 µM | [5] 34.2 µM

C=C(F)C(=O)OC(C(F)(F)F)C(F)(F)F
inactive: [1] | [3]

CCOC(=O)CCCCCCCCC(=O)OCC
inactive: [1] | [2] | [3] | [4]

CCCCCCCCCCCCS
active: [1] 28 µM | [3] 29.8 µM
inactive: [2] | [4] | [5]

CC/C(=C(\c1ccccc1)c1ccc(OCCN(C)C)cc1)c1ccccc1
inactive: [2] | [6] | [9] | [10] | [4] | [5]
active: [1] 7.7 µM and 7.63 µM | [3] 11.1 µM and 11.9 µM | [5] 2.01 µM and 3.57 µM and 5.25 µM

C=CC(=O)OCC(CO)(COC(=O)C=C)COC(=O)C=C
active: [1] 0.41 µM | [3] 0.574 µM
inactive: [2] | [6] | [4]

C#C[C@]1(O)CC[C@H]2[C@@H]3CCc4cc(O)ccc4[C@H]3CC[C@@]21C
active: [5] 2.7 µM and 4.39 µM and 6.57 µM
inactive: [1] | [6] | [3] | [9] | [10] | [4] | [5] | [8]

COc1ccccc1NC(=O)CC(C)=O
active: [5] 37 µM
inactive: [1] | [2] | [6] | [3] | [4]

C[C@]12CC[C@@H]3c4ccc(O)cc4CC[C@H]3[C@@H]1CC[C@@H]2O
inactive: [2] | [6] | [3] | [9] | [10] | [5] | [8]
active: [1] 20 µM | [5] 5.7 µM and 3.83 µM and 4.54 µM

NC(=O)c1c(Cl)cccc1Cl
inactive: [1] | [2] | [6] | [3] | [4]
active: [5] 0.36 µM

O=C(c1ccc(OCCN2CCCCC2)cc1)c1c(-c2ccc(O)cc2)sc2cc(O)ccc12
inactive: [2] | [6] | [4] | [5]
active: [1] 34.4 µM | [3] 38.2 µM | [4] 13.7 µM [middle of 4 runs] | [5] 1.97 µM and 3.44 µM

CC(C)CCCC(C)(C)O
inactive: [1] | [6] | [3] | [5]

CC(C)(C)c1cccc(O)c1
active: [5] 27.2 µM
inactive: [1] | [2] | [6] | [3] | [10] | [4] | [8]

OCCN1CCOCC1
inactive: [1] | [2] | [6] | [3] | [9] | [5] | [8]

CC(C)Cc1ccc(C(C)C(=O)O)cc1 (configuration not stated)
inactive: [1] | [3] | [7] | [5] | [8]
active: [2] 31 µM | [6] 142 µM

CC(=O)c1ccc(C)cc1
inactive: [1] | [2] | [3]

O=S1(=O)CC(Cl)(Cl)C(Cl)(Cl)C1
inactive: [2] | [6] | [5]
active: [1] 0.408 µM | [3] 1.02 µM | [7] 0.191 µM

CC(C)(CO)CO
inactive: [1] | [6] | [3]

Nc1ccc(N)c([N+](=O)[O-])c1
inactive: [1] | [2] | [6] | [3] | [9] | [4] | [5] | [8]

— PubChem BioAssay (EPA / NIEHS)
